Measurements reported in PubChem BioAssay AID588342 (National Center for Advancing Translational Sciences (NCATS), 2011).
The whole screen tested about 360,000 compounds, of which about 25,000 (6.9%) were called active. Roughly 9% stayed inconclusive and do not appear here. Calls follow the shape of the dose curve; as a rule, active = well fitted inhibition curve with a large enough effect; inconclusive = small, poorly fitted or top-dose-only effect; inactive = flat fitted curve, though single readings scatter. Shown is part of a subset that was picked to be rich in actives. A call without a number means that no potency is given here.

These compounds were tested against Luciferin 4-monooxygenase (Photinus pyralis) (UniProt P08659) (assay: qHTS profiling assay for firefly luciferase inhibitor/activator using purifed enzyme and Km concentrations of substrates (counterscreen for miR-21 project)). Details: purified FLuc, luminescence inhibition; series mostly up to 57.5 µM.
Sequence of Luciferin 4-monooxygenase (Photinus pyralis) (P08659 whole entry, looked up): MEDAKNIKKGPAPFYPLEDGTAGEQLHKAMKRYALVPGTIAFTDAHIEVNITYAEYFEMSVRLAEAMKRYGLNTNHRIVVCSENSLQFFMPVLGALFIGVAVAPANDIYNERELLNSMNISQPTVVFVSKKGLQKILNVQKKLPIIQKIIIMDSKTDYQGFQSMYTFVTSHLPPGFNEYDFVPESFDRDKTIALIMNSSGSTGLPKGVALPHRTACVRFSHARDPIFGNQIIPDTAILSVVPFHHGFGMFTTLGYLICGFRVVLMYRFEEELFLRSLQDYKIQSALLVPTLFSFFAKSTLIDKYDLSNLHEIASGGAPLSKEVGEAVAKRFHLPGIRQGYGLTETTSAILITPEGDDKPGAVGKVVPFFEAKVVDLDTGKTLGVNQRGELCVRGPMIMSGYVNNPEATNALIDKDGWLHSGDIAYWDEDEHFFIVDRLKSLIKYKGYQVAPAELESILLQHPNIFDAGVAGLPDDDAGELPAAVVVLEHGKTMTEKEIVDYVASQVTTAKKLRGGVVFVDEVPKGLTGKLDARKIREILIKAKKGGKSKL
How it was run: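 Biochemical qHTS of compounds, final roughly 60 µM downward over six points, against 10 nM purified firefly luciferase using Km concentrations of substrates (10 uM D-luciferin, 10 uM ATP) in Tris acetate pH 7.5 buffer; luminescence output.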
Also: nearly all actives have a fitted effect of over 55% in size.
Potency is read from the fitted curve at half-maximal effect.

SMILES	Potency
COC(=O)c1c(NC(=O)C(C)Oc2ccc(Cl)c(C)c2)sc(C)c1C (configuration not stated)	inactive
Cc1ccc(NC(=O)CCC(=O)N2CCC(c3ccccc3)=N2)cc1S(=O)(=O)N1CCCCC1	inactive
COc1ccc2c(c1OC)C(=O)N(c1ccc(O)cc1)C2	15.1 µM (active)
COc1cccc(/C=C/C(=O)OCC(=O)N2CCN(c3ccccc3)CC2)c1	inactive
O=C(NC(Cc1ccccc1)C(=O)N1CCCC(C(F)(F)F)C1)c1ccccc1 (configuration not stated)	inactive
COc1ccccc1C(=O)OCc1cc(=O)n2nc(-c3cccs3)sc2n1	inactive
O=C(CCc1nc(CN2CCN(S(=O)(=O)c3ccc(F)cc3)CC2)no1)N1CCCCC1	inactive
CC1(C(=O)OCC(=O)Nc2ncc(Cl)cc2Cl)CC1(Cl)Cl (configuration not stated)	inactive
Cc1ccc(C(=O)Nc2ccc(OCc3cc(=O)n4c5c(sc4n3)CCCC5)cc2)cc1	inactive
CCC(C)NC(=O)CCCc1ccccc1 (configuration not stated)	inactive
O=C(N/N=C/c1cccc(OC(=O)c2ccc([N+](=O)[O-])cc2)c1)c1cccnc1	inactive
CCOC(=O)c1c(NC(=O)Cc2coc3ccc(CC)cc23)sc2c1CCC2	inactive
Fc1ccc(CSc2nnc(-c3cc4c(s3)-c3ccccc3CC4)o2)cc1	inactive
O=C(Nc1cccc(OCC(=O)N2CCOCC2)c1)C1CCCCC1	inactive
CCOc1cccc(CNC(=O)c2ccc(N3CCCC3)c(NC(=O)Nc3ccccc3CC)c2)c1	inactive
Cn1cc(CCC(=O)NCc2ccc3c(c2)OCO3)c2ccccc21	inactive
CCOc1ccc(N(Cc2ccccc2)C(=O)c2nc(S(C)(=O)=O)ncc2Cl)cc1	inactive
COc1ccc2oc(N)c(C=O)c(=O)c2c1	inactive
OCc1cnc(SCc2ccc(F)cc2)n1Cc1ccc(F)cc1	inactive
CSc1oc(-c2cccs2)nc1S(=O)(=O)c1ccc(Br)cc1	inactive
CCNC(=O)c1cccc(NC(=O)C2CC(=O)N(CCc3ccccc3)C2)c1 (configuration not stated)	inactive
O=C1C=C(c2cccc(Cl)c2O)C[C@@H](c2ccc(F)cc2)C1	inactive
CSc1cccc(NC(=O)CN2C(=O)CCc3cc(S(=O)(=O)N4CCCCC4)ccc32)c1	inactive
Cc1ccc(Sc2cc(C(=O)c3ccccc3C(=O)O)ccc2[N+](=O)[O-])cc1	inactive
COc1ccc(/C=C2/C(=O)OCc3cc(OC)c(OC)cc32)c(OC)c1	12 µM (active)
COc1cc(OC)c(C(=O)NC2CCCCCC2)cc1OC	inactive
Cc1ccc(C(=O)N/C(=C/c2ccco2)C(=O)NCCc2c[nH]c3ccccc23)cc1C	10.7 µM (active)
